Measured values taken from PubChem BioAssay (NCI).
About 79,000 compounds went through this panel and 15% of them were active in at least one assay; those are over-represented in the sample as a whole. Calls of active or inactive are those of the source. Rule as the data show it: active = growth inhibition above about 70%; inactive = the rest.

How the values were obtained:
[1] = NCI Yeast Anticancer Drug Screen. Data for the rad52 strain (AID 147);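 also: 0% = growth of vehicle-treated control cultures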; conditions: S. cerevisiae rad52 mutant growth inhibition, active compounds read high
Outline: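 Measured: yeast growth inhibition. System: strain with a defined DNA damage repair alteration. Reference: vehicle-treated control cultures.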

[2] = NCI Yeast Anticancer Drug Screen. Data for the wt1 strain (AID 149);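 also: 0% = growth of vehicle-treated wt1 cultures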; conditions: S. cerevisiae wt1 strain (SPY 50644) growth inhibition, active compounds read high
Outline: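 Yeast wt1 strain exposed to compounds; growth inhibition measured relative to vehicle-treated controls.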

[3] = NCI Yeast Anticancer Drug Screen. Data for the mgt1 strain (AID 153); conditions: S. cerevisiae mgt1 mutant growth inhibition, active compounds read high
Outline: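 After exposure of the mgt1 yeast mutant to compound, growth was measured and reported as inhibition compared with vehicle controls.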

[4] = NCI Yeast Anticancer Drug Screen. Data for the rad50 strain (AID 155);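 also: 0% = growth of vehicle-only cultures of the same strain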; conditions: S. cerevisiae rad50 strain growth inhibition, active compounds read high
Outline: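 Yeast carrying a defined DNA repair defect were exposed to test compounds, and growth was compared with vehicle-treated controls to give percent inhibition.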

[5] = NCI Yeast Anticancer Drug Screen. Data for the mec2-1 strain (AID 157); conditions: S. cerevisiae mec2-1 strain, active compounds read high
Outline: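 Test agents were screened against the mec2-1 yeast strain, with defined DNA repair or cell cycle alteration. Growth was scored as inhibition against vehicle-only controls.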

[6] = NCI Yeast Anticancer Drug Screen. Data for the rad14 strain (AID 159);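 also: 0% = growth of vehicle-treated control cultures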; conditions: S. cerevisiae rad14 strain growth inhibition, active compounds read high
Outline: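 Yeast cells carrying a defined DNA-repair defect were exposed to compounds, and growth inhibition was calculated relative to vehicle-treated control cultures.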

[7] = NCI Yeast Anticancer Drug Screen. Data for the sgs1 mgt1 strain (AID 161);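 also: 0% = growth of cultures given vehicle only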; conditions: S. cerevisiae sgs1 mgt1 strain, active compounds read high
Outline: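 Inhibition of yeast growth, normalised to vehicle-treated controls, is reported for a strain bearing genetic alterations in DNA damage repair.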

[8] = NCI Yeast Anticancer Drug Screen. Data for the CLN2oe strain (AID 163);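 also: 0% = growth of vehicle-only control cultures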; conditions: S. cerevisiae CLN2oe strain, active compounds read high
Outline: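 Here, growth inhibition in a cell-cycle-altered yeast strain after compound exposure was quantified against vehicle control growth.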

[9] = NCI Yeast Anticancer Drug Screen. Data for the bub3 strain (AID 167); conditions: S. cerevisiae bub3 mutant strain, active compounds read high
Outline: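 Compounds were applied to a genetically altered yeast strain carrying a cell-cycle control defect. Growth inhibition was scored against vehicle-treated controls.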

[10] = NCI Yeast Anticancer Drug Screen. Data for the wt2 strain (AID 169);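 also: 0% = growth of vehicle-treated yeast cultures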; conditions: S. cerevisiae wt2 strain growth inhibition, active compounds read high
Outline: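 Genetically defined yeast strains from a DNA-repair/cell-cycle panel were used. Compound-exposed yeast growth was measured, and the inhibition was calculated relative to vehicle treatment.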

[11] = NCI Yeast Anticancer Drug Screen. Data for the sgs1 strain (AID 173);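 also: 0% = growth of vehicle-only control cultures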; conditions: S. cerevisiae sgs1 mutant, active compounds read high
Outline: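 Relative growth inhibition, referenced to vehicle, was determined in a yeast strain with a defined alteration affecting DNA damage repair or cell cycle control after compound exposure.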

[12] = NCI Yeast Anticancer Drug Screen. Data for the mlh1 rad18 strain (AID 175); conditions: S. cerevisiae mlh1 rad18 strain growth inhibition, active compounds read high
Outline: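 In this whole-cell yeast screen, a strain with altered DNA damage repair is challenged with compound, and its growth is measured against matched vehicle-treated controls.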

[13] = NCI Yeast Anticancer Drug Screen. Data for the rad18 strain (AID 177); conditions: S. cerevisiae rad18 mutant growth inhibition, active compounds read high
Outline: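 Screen uses a yeast strain with a defined lesion in DNA damage repair; compound effect is read as loss of growth compared to untreated vehicle cultures.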

[14] = NCI Yeast Anticancer Drug Screen. Data for the rad50EPP+ strain (AID 151);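 also: 0% = growth of vehicle-treated control cultures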; conditions: S. cerevisiae rad50 mutant strain, active compounds read high
Outline: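 One strain with a rad50 alteration (rad50EPP+) was compound-treated, its growth then compared to that of vehicle controls.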

[15] = NCI Yeast Anticancer Drug Screen. Data for the mlh1 strain (AID 171);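 also: 0% = growth of vehicle-treated control cultures of the same strain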; conditions: S. cerevisiae mlh1 strain growth inhibition, active compounds read high
Outline: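 Here the genetically defined yeast mutant is grown with each compound, and the extent to which its growth falls below that of vehicle-exposed cells is reported.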

[16] = at 5.0 µM (retest, dose inferred, filed as 0.5)
[17] = at 50.0 µM (retest, dose inferred, filed as 5.0)

Measured: growth inhibition

CCOC(=S)SSSC(=S)OCC
inactive: [1]; at 1.2 µM 4% | [1]; at 3.7 µM 17% | [2]; at 1.2 µM -3% | [2]; at 3.7 µM 3% | [2]; at 11.0 µM 31% | [3]; at 1.2 µM -1% | [3]; at 3.7 µM 6% | [3]; at 11.0 µM 31% | [3]; at 100.0 µM 56% | [4]; at 1.2 µM 7% | [4]; at 3.7 µM 19% | [4]; [16] 43% | [4]; at 50.0 µM 29.6% | [5]; at 1.2 µM -6% | [5]; at 3.7 µM -5% | [5]; at 11.0 µM 20% | [5]; at 50.0 µM 19.4% | [6]; at 1.2 µM 0% | [6]; at 3.7 µM 5% | [6]; at 11.0 µM 40% | [7]; [16] 9% | [7]; at 50.0 µM 41.2% | [8]; at 1.2 µM -2% | [8]; at 3.7 µM -1% | [8]; at 11.0 µM 18% | [8]; at 33.0 µM 57% | [9]; at 1.2 µM -5% | [9]; at 3.7 µM -4% | [9]; [16] -3% | [9]; at 11.0 µM 36% | [9]; at 50.0 µM 50.4% | [10]; at 1.2 µM -1% | [10]; at 3.7 µM 0% | [10]; at 11.0 µM 33% | [11]; at 1.2 µM 0% | [11]; at 3.7 µM 9% | [11]; at 11.0 µM 56% | [12]; [16] 55% | [12]; at 50.0 µM 27.2% | [13]; at 1.2 µM 0% | [13]; at 3.7 µM 8% | [13]; at 11.0 µM 56%
active: [1]; at 11.0 µM 70% | [1]; at 33.0 µM 97% | [1]; at 100.0 µM 99% | [2]; at 33.0 µM 88% | [2]; at 100.0 µM 99% | [3]; at 33.0 µM 96% | [4]; at 11.0 µM 76% | [4]; at 33.0 µM 99% | [4]; [17] 99% | [4]; at 100.0 µM 99% | [5]; [16] 87% | [5]; at 33.0 µM 91% | [5]; [17] 100% | [5]; at 100.0 µM 99% | [6]; at 33.0 µM 96% | [6]; at 100.0 µM 99% | [7]; [17] 99% | [8]; at 100.0 µM 95% | [9]; at 33.0 µM 95% | [9]; [17] 99% | [9]; at 100.0 µM 99% | [10]; at 33.0 µM 95% | [10]; at 100.0 µM 99% | [11]; at 33.0 µM 98% | [11]; at 100.0 µM 99% | [12]; [17] 99% | [13]; at 33.0 µM 98% | [13]; at 100.0 µM 99%

CC(=O)O[C@H]1CC[C@@]2(C)C(=CC[C@@H]3C2CC[C@]2(C)C(=O)NC(=O)CC32)C1 (stereo not given in full)
active: [3]; at 33.0 µM 76% | [3]; at 100.0 µM 70% | [7]; [17] 74% | [7]; at 50.0 µM 81.5% | [10]; at 33.0 µM 73% | [10]; at 100.0 µM 71% | [15]; at 33.0 µM 75% | [11]; at 11.0 µM 70% | [11]; at 33.0 µM 86% | [11]; at 100.0 µM 79%
inactive: [1]; at 1.2 µM -33% | [1]; at 3.7 µM -35% | [1]; at 11.0 µM -42% | [1]; at 33.0 µM -29% | [1]; at 100.0 µM -41% | [14]; at 1.2 µM -8% | [14]; at 3.7 µM 0% | [14]; at 11.0 µM 25% | [14]; at 33.0 µM 54% | [14]; at 100.0 µM 27% | [3]; at 1.2 µM -28% | [3]; at 3.7 µM -19% | [3]; at 11.0 µM 56% | [4]; at 1.2 µM -31% | [4]; at 3.7 µM -29% | [4]; [16] -21% | [4]; at 11.0 µM -20% | [4]; at 33.0 µM -25% | [4]; [17] -29% | [4]; at 50.0 µM 12.4% | [4]; at 100.0 µM -28% | [5]; at 1.2 µM -21% | [5]; at 3.7 µM -15% | [5]; [16] -44% | [5]; at 11.0 µM -13% | [5]; at 33.0 µM -43% | [5]; [17] -6% | [5]; at 50.0 µM -12.2% | [5]; at 100.0 µM -23% | [6]; at 1.2 µM -29% | [6]; at 3.7 µM -27% | [6]; at 11.0 µM -26% | [6]; at 33.0 µM -11% | [6]; at 100.0 µM -41% | [7]; [16] 21% | [8]; at 1.2 µM 2% | [8]; at 3.7 µM -4% | [8]; at 11.0 µM -16% | [8]; at 33.0 µM -13% | [8]; at 100.0 µM -23% | [9]; at 1.2 µM -14% | [9]; at 3.7 µM -29% | [9]; [16] 1% | [9]; at 11.0 µM -22% | [9]; at 33.0 µM -20% | [9]; [17] 46% | [9]; at 50.0 µM 9.95% | [9]; at 100.0 µM -31% | [10]; at 1.2 µM 8% | [10]; at 3.7 µM 19% | [10]; at 11.0 µM 46% | [15]; at 1.2 µM 1% | [15]; at 3.7 µM 17% | [15]; at 11.0 µM 57% | [15]; at 100.0 µM 64% | [11]; at 1.2 µM 16% | [11]; at 3.7 µM 40% | [12]; [16] -17% | [12]; [17] 3% | [12]; at 50.0 µM -0.8% | [13]; at 1.2 µM -1% | [13]; at 3.7 µM 0% | [13]; at 11.0 µM 1% | [13]; at 33.0 µM 4% | [13]; at 100.0 µM 0%
